The text below walks through data of PubChem BioAssay (EPA / NIEHS).

The AC50 is the midpoint of the concentration-response curve, whichever way the signal moves.

Values joined by “and” are separate entries in the source; they are usually repeats but may differ in a detail not shown here. Equal entries are not always repeated. A structure can be active in one record and inactive in another. Active and inactive are the calls of the source. How the source made its calls: active means hit-call score of the fitted dose curve at least 0.9, where 1 is the maximum; inactive means score below 0.9.

Read-out in test [1]: Human Leukocyte Antigen - DR isotype (HLADR), HLA-DRA (gene 3122)
The test is described as follows: BSK_BE3C_HLADR: BioMAP Diversity Plus: BE3C Assay for Human Leukocyte Antigen - DR isotype (HLADR) Biomarker Activity (AID 2283032). The conditions noted are these: primary human bronchial epithelial cells; actives raise or lower the signal. In short, it runs like this: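 ELISA read-out of HLA-DR on human lung bronchial epithelial primary cells, measured 24 h post-dosing. Both increases and decreases were scored relative to DMSO vehicle.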

Read-out in test [2]: Vascular cell adhesion molecule 1 (VCAM1), VCAM1 (gene 7412)
The test is described as follows: BSK_4H_VCAM1: BioMAP Diversity Plus: 4H Assay for Vascular cell adhesion molecule 1 (VCAM1) Biomarker Activity (AID 2283033).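 On outcome: cell-surface VCAM-1 protein measured by ELISA.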 Conditions: primary human endothelial cells (HUVEC); actives raise or lower the signal. The method, boiled down:
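ELISA read-out of VCAM-1 on human umbilical vein endothelium 24 hours after chemical dosing; gain or loss of signal was fitted relative to DMSO, with sulforhodamine B staining of parallel cultures flagging overt cytotoxicity.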

Read-out in test [3]: Interferon-gamma inducible Protein 10 (IP10), CXCL10 (gene 3627)
Briefly: BSK_BE3C_IP10: BioMAP Diversity Plus: BE3C Assay for Interferon-gamma inducible Protein 10 (IP10) Biomarker Activity (AID 2283034). Conditions: primary human bronchial epithelial cells; actives raise or lower the signal. In short, it runs like this:
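Chemical is dosed onto human lung bronchial epithelial primary cells, cultures are incubated 24 h, and IP-10 is then quantified by ELISA. Gain or loss of signal is fitted in both directions relative to DMSO.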

Read-out in test [4]: Transforming growth factor beta 1 (TGFb1), TGFB1 (gene 7040)
The test is described as follows: BSK_BE3C_TGFb1: BioMAP Diversity Plus: BE3C Assay for Transforming growth factor beta 1 (TGFb1) Biomarker Activity (AID 2283036;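 further: TGF-b1 protein level measured by ELISA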). The conditions noted are these: primary human bronchial epithelial cells; actives raise or lower the signal. The method, boiled down:
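Primary human lung bronchial epithelial cells; compound exposure 24 h; TGF-b1 by ELISA; bidirectional fit, DMSO baseline. Parallel SRB total-protein staining for cytotoxicity.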

Read-out in test [5]: Plasminogen activator inhibitor-1 (PAI1), SERPINE1 (gene 5054)
Briefly: BSK_BE3C_PAI1: BioMAP Diversity Plus: BE3C Assay for Plasminogen activator inhibitor-1 (PAI1) Biomarker Activity (AID 2283037). The conditions noted are these: primary human bronchial epithelial cells; actives raise or lower the signal. The method, boiled down:
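Primary human lung bronchial epithelial cells; chemical dosing; 24 h; PAI-1 measured by ELISA; bidirectional fit referenced to DMSO as negative control.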

Read-out in test [6]: Urokinase-type plasminogen activator receptor (uPAR), PLAUR (gene 5329)
The test is described as follows: BSK_BE3C_uPAR: BioMAP Diversity Plus: BE3C Assay for Urokinase-type plasminogen activator receptor (uPAR) Biomarker Activity (AID 2283039).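 On outcome: uPAR protein level measured by ELISA on the cells; cells exposed to compound for one day before measurement.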 The conditions noted are these: primary human bronchial epithelial cells; actives raise or lower the signal. The method, boiled down:
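Human bronchial epithelial primary cells; chemical exposure 24 h; uPAR by ELISA; bidirectional fit vs DMSO control.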

Read-out in test [7]: Interleukin-6 (IL6), IL6 (gene 3569)
The test is described as follows: BSK_CASM3C_IL6: BioMAP Diversity Plus: CASM3C Assay for Interleukin-6 (IL6) Biomarker Activity for (AID 2283040). The conditions noted are these: primary human coronary artery smooth muscle cells; actives raise or lower the signal.

Read-out in test [8]: Tissue plasminogen activator (tPA), PLAT (gene 5327)
Briefly: BSK_BE3C_tPA: BioMAP Diversity Plus: BE3C Assay for Tissue plasminogen activator (tPA) Biomarker Activity (AID 2283041).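 On outcome: tPA level quantified by ELISA one day after compound addition.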 Conditions: primary human bronchial epithelial cells; actives raise or lower the signal. The method, boiled down:
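Primary human lung bronchial epithelial cultures receive test chemical; after 24 h, tPA is quantified by ELISA, and gain or loss of signal is fitted bidirectionally relative to DMSO baseline.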

Read-out in test [9]: urokinase plasminogen activator (uPA), PLAU (gene 5328)
The test is described as follows: BSK_BE3C_uPA: BioMAP Diversity Plus: BE3C Assay for urokinase plasminogen activator (uPA) Biomarker Activity (AID 2283038).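 On outcome: uPA protein level quantified by ELISA in cell cultures; uPA read one day after compound addition.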 The conditions noted are these: primary human bronchial epithelial cells; actives raise or lower the signal. In short, it runs like this: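 Primary human bronchial epithelial cells, uPA measured by ELISA 24 h after dosing. Bidirectional change relative to DMSO; cytotoxicity checked in parallel cultures by sulforhodamine B total-protein staining.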

Read-out in test [10]: Monokine induced gamma interferon (MIG), CXCL9 (gene 4283)
The test is described as follows: BSK_BE3C_MIG: BioMAP Diversity Plus: BE3C Assay for Monokine induced gamma interferon (MIG) Biomarker Activity (AID 2283035). The conditions noted are these: primary human bronchial epithelial cells; actives raise or lower the signal. The method, boiled down: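 ELISA read-out of MIG in human lung bronchial epithelial primary cultures, 24 h post-dosing. Bidirectional curve fit vs DMSO baseline.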

With `CCCCCCCC(=O)O`, the result in test [1], in test [2], in test [3], in test [4], in test [5] and in test [6] was inactive. The result in test [7] and in test [8] was inactive.

Turning to `CCOC(=O)CC(O)(CC(=O)OCC)C(=O)OCC`, the result in test [1], in test [2], in test [3], in test [4], in [5] and in [6] was inactive. For the same compound, the outcome in test [7] and in test [8] was inactive.

Take `CC(C)(C)c1cc(C(C)(C)C)c(O)c(C(C)(C)C)c1`: the outcome in [1], in [2], in test [3], in test [4], in test [5] and in [6] was inactive. In addition, the result in test [7] and in test [8] was inactive.

Consider `CCCCCCCCCCCCCCCS(=O)(=O)Oc1ccccc1`, for which the result in test [1], in test [2], in test [3], in test [4], in test [5] and in test [6] was inactive. Besides, the result in test [7] and in [8] was inactive.

Take `COCC(C)O` (configuration not stated): the result in test [1], in [2], in [3], in [4], in test [5] and in test [6] was inactive. Besides, the result in [7] and in [8] was inactive.

In the case of `COCC(C)OCC(C)O` (configuration not stated), the result in [1], in [2], in [3], in [4], in test [5] and in [6] was inactive. Further, the outcome in test [7] and in test [8] was inactive.

In the case of `CC1=C(/C=C/C(C)=C/C=C/C(C)=C/C(=O)O)C(C)(C)CCC1`, the AC50 is 20 µM (active) in test [1], 26.3 µM (active) in test [2], 20 µM (active) in test [3] and 2.7 µM (active) in [7]. Further, the outcome in test [4], in [5], in test [9], in [6] and in test [8] was inactive.

As for `CC(C)(C)c1cccc(C(C)(C)C)c1O`, the result in test [1], in test [2], in test [3], in test [4], in test [5] and in test [6] was inactive. In addition, the outcome in test [7] and in test [8] was inactive.

On to `CN1CCC[C@H]1c1cccnc1`, for which the result in [1], in test [2], in test [3], in test [4], in test [5] and in test [6] was inactive. The outcome in test [7] and in test [8] was inactive.

As for `CCCCCCCCC(=O)O`, the result in [1], in test [2], in [3], in [4], in test [5] and in test [6] was inactive. Also, the result in [7] and in [8] was inactive.

On to `CCCOC(=O)c1ccc(O)cc1`, for which the outcome in [1], in test [2], in test [3], in [4], in test [5] and in test [9] was inactive. Moreover, the result in [6], in test [7] and in test [8] was inactive.

As to `CCCCCCCCOC(=O)CCCCCCCCC(=O)OCCCCCCCC`, the result in [1], in [2], in test [3], in test [4], in test [5] and in test [9] was inactive. The result in test [6], in test [7] and in test [8] was inactive.

In the case of `CC#C[C@]1(O)CC[C@H]2[C@@H]3CCC4=CC(=O)CCC4=C3[C@@H](c3ccc(N(C)C)cc3)C[C@@]21C`, the outcome in [1], in [4] and in test [7] was inactive. The half-maximal activity concentration (AC50) in [2] is 26.4 µM (active); in test [3], 36.7 µM (active); in test [5], 12.9 µM (active); in [9] it was 34.7 µM (active); in test [6] it was 33.7 µM (active); in test [8] it was 19.4 µM (active).

Take `c1ccc2cc3c(ccc4ccccc43)cc2c1`: the outcome in test [1], in test [2], in [3], in [4], in [9] and in test [6] was inactive. In addition, the result in test [7] and in test [8] was inactive. The AC50 in test [5] is 3.97 µM (active).

For the compound `NC(=O)N(O)[C@@H]1C=C[C@H](Oc2cccc(Oc3ccc(F)cc3)c2)C1`, the outcome in test [1], in test [2], in test [4], in test [5], in test [6] and in test [7] was inactive. Besides, the results for the concentration at half-maximal activity (AC50) in [3] and in [8] were 30.7 µM (active) and 5.68 µM (active), respectively.

`COC(=O)CCCCC(=O)OC`: the result in [1], in test [2], in test [3], in test [4], in test [5] and in [6] was inactive. The outcome in [7] and in test [8] was inactive.

For the compound `FC(F)(I)C(F)(F)C(F)(F)C(F)(F)C(F)(F)C(F)(F)I`, the AC50 in [3] is 18.4 µM (active) and 16.9 µM (active) and 45.2 µM (active); in test [10], 45.1 µM (active) [middle of 5 runs]; in test [5], 24.9 µM (active) [middle of 5 runs]; in test [6], 43.5 µM (active) [middle of 5 runs]; in [7], 35.9 µM (active) [middle of 5 runs]. Also, in [8], the outcome was inactive.

In the case of `O=c1c(-c2ccc(O)cc2)coc2cc(O)ccc12`, the result in test [1], in test [2], in test [3], in test [4], in test [5] and in test [6] was inactive. Further, the result in test [7] and in test [8] was inactive.
